Test results as given in PMC4336329 (PLoS ONE, 2015).
Out of some 310,000 compounds screened, about 14,000 (4.5%) showed an effect of 50% or more. The effect is printed as a negative number. The sample as a whole holds a higher share of strong results than the screen did.

What follows are compounds tested against human ether-à-go-go-related gene (hERG) potassium channel (human, UniProt Q12809) (assay: primary screen, population patch clamp on CHO cells stably expressing hERG; higher = less effect of the substance).
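Note: peak tail current of the secondary pulse compared with the same well before compound.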

Sequence of human ether-à-go-go-related gene (hERG) potassium channel (Q12809 whole entry, looked up): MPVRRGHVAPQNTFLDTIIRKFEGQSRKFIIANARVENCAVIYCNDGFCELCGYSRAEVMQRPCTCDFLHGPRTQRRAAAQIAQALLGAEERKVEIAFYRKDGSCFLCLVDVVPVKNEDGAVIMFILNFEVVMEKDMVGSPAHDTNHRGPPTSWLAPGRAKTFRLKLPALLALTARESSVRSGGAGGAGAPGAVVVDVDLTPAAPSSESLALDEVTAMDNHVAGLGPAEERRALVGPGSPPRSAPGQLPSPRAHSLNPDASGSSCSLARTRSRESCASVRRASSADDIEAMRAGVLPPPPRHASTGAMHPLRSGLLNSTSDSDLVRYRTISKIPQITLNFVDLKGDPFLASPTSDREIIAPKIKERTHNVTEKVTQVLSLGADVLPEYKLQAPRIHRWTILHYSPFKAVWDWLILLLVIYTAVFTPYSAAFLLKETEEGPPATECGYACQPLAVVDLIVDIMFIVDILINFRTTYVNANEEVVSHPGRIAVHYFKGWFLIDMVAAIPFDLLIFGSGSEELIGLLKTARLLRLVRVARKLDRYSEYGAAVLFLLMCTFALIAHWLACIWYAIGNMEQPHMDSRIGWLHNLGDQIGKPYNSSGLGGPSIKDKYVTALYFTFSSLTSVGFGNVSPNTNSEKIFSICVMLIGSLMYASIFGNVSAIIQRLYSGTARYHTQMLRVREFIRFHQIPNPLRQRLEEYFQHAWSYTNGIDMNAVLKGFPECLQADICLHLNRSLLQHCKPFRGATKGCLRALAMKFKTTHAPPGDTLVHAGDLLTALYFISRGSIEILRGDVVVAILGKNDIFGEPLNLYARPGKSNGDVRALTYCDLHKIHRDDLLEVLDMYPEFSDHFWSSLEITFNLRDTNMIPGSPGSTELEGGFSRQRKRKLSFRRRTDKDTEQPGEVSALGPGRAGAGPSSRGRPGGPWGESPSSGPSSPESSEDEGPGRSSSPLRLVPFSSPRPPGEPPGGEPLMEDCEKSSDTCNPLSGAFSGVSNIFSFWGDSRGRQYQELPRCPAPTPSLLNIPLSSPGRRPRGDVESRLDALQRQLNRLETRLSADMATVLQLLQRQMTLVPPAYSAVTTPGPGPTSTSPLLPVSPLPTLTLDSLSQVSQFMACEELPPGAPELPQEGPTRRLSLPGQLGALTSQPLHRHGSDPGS

Compound | hERG current change (%, negative = inhibition) at 10uM [%]
CC(=O)Nc1ccc(OCC(O)CN2CCN(c3ccc(Cl)cc3)CC2)cc1 (centres unmarked) | -52.7
O=C(Cc1ccccc1[N+](=O)[O-])Nc1ccc2c(c1)OCO2 | -40.1
NC(=O)CSc1nnc(-c2ccco2)n1-c1ccccc1 | 16.1
O=C(N/N=C/c1ccc(O)cc1O)C(=O)N/N=C/c1ccc(O)cc1O | 14.1
CCc1ccc(OCC(=O)N2CCN(Cc3ccc4c(c3)OCO4)CC2)cc1 | -15.9
Cc1csc(=O)n1CC(=O)OCC(=O)c1ccc(Br)cc1 | -14
CCn1c(SCc2ccccc2)nnc1C1CCN(S(=O)(=O)c2ccc(OC)cc2)CC1 | -60.8
C=CCn1c(N/N=C/c2ccc(O)cc2)nc2ccccc2c1=O | -17.9
Cc1ccc(C(=O)NCC(=O)OCC(=O)c2ccc3c(c2)NC(=O)CO3)cc1C | -5.7
COc1ccc(C(=O)n2nc(-c3ccco3)nc2N)cc1 | -2.65
CCOC(=O)c1c(-c2ccc(C)o2)csc1NC(=O)CSc1nnnn1-c1ccccc1 | -3.66
CC(=O)OCCn1c(C)[n+](CCOC(C)=O)c2cc(Cl)c(Cl)cc21.[I-] | 14.7
CCC(CC)C(=O)NCCc1ccc(OC)cc1 | 17.8
CCCCN(C(=O)c1cc2c(s1)CCC2)c1c(N)n(CCCC)c(=O)[nH]c1=O | -0.537
COc1cccc(NC(=O)c2cn(C)c(=O)c3cc(OC)c(OC)cc23)c1 | 6.54
Cc1ccn2c(NC(=O)c3cccs3)c(-c3ccccc3)nc2c1 | -0.701
COc1ccc(-c2nnc(SCC(=O)NCc3cccs3)n2C(C)C)cc1 | -35.8
Cc1cc(C)n2ncnc2n1 | 2.2
CCN(CC(=O)NCc1ccc(F)cc1)S(=O)(=O)c1ccc(C)cc1 | -43.6
Cc1ccc(NC(=O)c2cc3ccccc3o2)cc1Cl | 19.7
O=C(/C=C/c1ccccc1)NC(=S)N1C[C@H]2C[C@H](C1)c1cccc(=O)n1C2 | -15
COc1ccc(C(=O)Cc2ccc(OC)c(OC)c2)c(OC)c1 | -0.547
O=C(N/N=C/c1ccc(OC(=O)c2cccc(Br)c2)cc1)c1cccnc1 | 11.4
NC(=O)COC(=O)c1ccccc1OCc1ccccc1 | 18.3

Compound | hERG current change (%, negative = inhibition) at 10uM [%]
C=CCn1c(SCc2cc(=O)n3ccsc3n2)nc2scc(C3CC3)c2c1=O | -9.75
Cc1cc(C)c(-c2cc(C)nc3ncnn23)c(C)c1 | 7.75
CCC(C(=O)N1CC2(C)CC1CC(C)(C)C2)N1C(=O)c2ccccc2C1=O (centres unmarked) | -18.3
O=C(c1ccc(Cl)c(S(=O)(=O)N2CCCCC2)c1)N1CCN(c2ccccc2)CC1 | -26.5
COc1ccc(Cl)cc1NC(=O)CSc1nnc(C)c(=O)n1N | 2.48
COc1ccc(C(CNC(=O)c2cccc(S(=O)(=O)Nc3ccc(C)cc3)c2)N2CCCCC2)cc1 (centres unmarked) | -30.7
Brc1cccc(-c2nnc(SCc3ccon3)n2-c2ccccc2)c1 | -48.9
CCOC(=O)c1c(NC(=O)Cn2cnc3scc(-c4ccc(C)cc4)c3c2=O)sc(C)c1C | -14.5
CCn1c(CCNC(=O)c2ccc(OC)cc2)nnc1SCc1ccc(Cl)cc1Cl | -65.6
C[C@]12C(=O)N(c3ccc(F)cc3)C(=O)N1[C@@H]1c3ccccc3OC[C@@H]1[C@H]2c1ccccc1 | 7.01
CCc1cc2c(=O)n(Cc3ccco3)c(SCC(=O)NC3CCS(=O)(=O)C3)nc2s1 (centres unmarked) | -72.2
CCOC(=O)C(Sc1ncn[nH]1)c1ccccc1 (centres unmarked) | -3.76
CN(CC(=O)Nc1ccc(F)cc1)C(=O)COC(=O)c1cc([N+](=O)[O-])ccc1N1CCOCC1 | -64.3
CN1CCN(C2=Cc3ccccc3Sc3cc(F)c(F)cc32)CC1.CS(=O)(=O)O | -22.5
CN(C)CCC#CC(O)(c1ccccc1)c1ccccc1 | -32.1
COc1cc(S(=O)(=O)N(CCc2ccccc2)Cc2cccs2)ccc1-n1cnnn1 | -3.57
COc1ccc(-c2cc(C)no2)cc1S(=O)(=O)N1CCN(C(=O)c2ccco2)CC1 | -6.28
O=C(CSc1nc(=O)n2ccccc2n1)N1N=C(c2cccs2)CC1c1ccc(F)cc1 (centres unmarked) | -52.2
COc1ccc(C(=O)N2CCN(CCc3ccccc3)CC2)cc1[N+](=O)[O-] | -75.6
COC(=O)/C=C1\SC(=NC(=O)c2cccc(Cl)c2)NC1=O | -79.5
CCOC(=O)C1=C(C)N=C2SCCC(=O)N2C1c1cccs1 (centres unmarked) | -10.2
Cn1c(C(=O)NCCCN2CCN(c3cccc(Cl)c3)CC2)cc2c(=O)n(C)c3ccccc3c21 | 9.13
CC(=O)N1CCN(Cc2nc3cc(NC(=O)c4ccc(Cl)cc4)ccc3n2C)CC1 | -65.8
CCOCCOC(=O)c1[nH]c2c(c1C)C(=O)CC(c1ccccc1)C2 (centres unmarked) | 7.35

Compound | hERG current change (%, negative = inhibition) at 10uM [%]
CC(=O)NCCn1c(SCC(=O)c2ccc(Cl)cc2)nc2ccccc2c1=O | -4.33
CC1(C)CC(=O)C=C(NCCN2CCNCC2)C1 | -2.18
CC(NC(=O)c1cccs1)C(=O)NC1=NCCS1 (centres unmarked) | 1.3
CCC(CC(C)(C)O)C(=O)NNC(=S)Nc1ccccc1 (centres unmarked) | 5.73
CCN(CC)CCCNC(=O)C(C)n1nc(C)c2sc3ccccc3c2c1=O (centres unmarked) | -19.7
CC(C)O.CCCC1(CCC)NC(=O)N(CC(=O)N2CCN(C(=O)c3ccco3)CC2)C1=O | 5
COc1cc(NC(=O)CN2CCN(S(=O)(=O)c3ccc(C(C)C)cc3)CC2)cc(OC)c1 | -11.5
O=C(COC(=O)/C=C/c1cccc(F)c1)NC1CCCC1 | 4.41
O=C(/C=C/c1cccs1)N1CCCC1 | 33.1
Cc1cc(=O)[nH]c(SCC(=O)Nc2ccc3c(c2)CCC3)c1C#N | -6.4
COc1ccc(OC)c(C2=Nn3c(nnc3-c3cc(OC)c(OC)c(OC)c3)SC2)c1 | -21
CCN(C(=O)COc1ccccc1)C1CCCCC1 | 7.42
Cc1ccc(CN2C(=O)C(CC(C)C)Nc3ncnc(N4CCN(c5ccccn5)CC4)c32)cc1.O=C(O)C(F)(F)F (centres unmarked) | -43.3
O=C(NCc1ccc(F)cc1)C1CCN(c2cnccn2)CC1 | -64.9
CCCCc1cc(C(=O)Cc2ccccn2)c(O)cc1O | 16.9
CNC(=O)NC(=O)C(C)N1CCN(C/C=C/c2ccccc2)CC1 (centres unmarked) | -63
O=C(O)C(=O)O.O=C(c1cccs1)N1CCN(C2CCCCC2)CC1 | -32.4
CC(C)N(CCn1c(SCC(=O)Nc2cccnc2Cl)nc2ccccc2c1=O)C(C)C | -69.7
Cl.O=C(CN1CCCCC1)Nc1cccc(Cl)c1 | -28.8
COc1cccc(CC(=O)Nc2cc(S(=O)(=O)N3CCCCC3)ccc2C)c1 | -15.9
CC(=O)C(Sc1nc(N(C)C)nc(N(C)C)n1)C(=O)Nc1ccccc1 (centres unmarked) | -3.04
O=C(CN1CCC(C(=O)c2ccc3c(c2)OCCO3)CC1)NCc1ccc(F)cc1 | -30.2
O=C(CCn1c(=O)oc2ccccc21)NCCCN1CCOCC1 | 16.9
CCC(=O)Nc1ccc(C(=O)N/N=C/c2ccccc2[N+](=O)[O-])cc1 | 14.1

Compound | hERG current change (%, negative = inhibition) at 10uM [%]
Cl.Oc1ccc(Nc2ncnc3c2oc2ccccc23)cc1 | -4.8
CC(C)(C)N1[C@@H](CC(=O)O)c2cc(C(F)(F)F)ccc2S1(=O)=O | 11.2
CC(=O)c1ccc(Nc2ncnc3c2oc2ccccc23)cc1 | 7.05
C[n+]1c(-c2ccccc2)cc(CCCCc2cc(-c3ccccc3)[n+](C)c(-c3ccccc3)c2)cc1-c1ccccc1.[O-][Cl+3]([O-])([O-])[O-] | -30.6
O=C(CSc1nc2ccccc2[nH]1)NCCc1ccc(Cl)cc1 | -20.9
COc1ccccc1C(CNC(=O)c1ccc(-c2ccccc2Cl)o1)N1CCCC1 (centres unmarked) | -72.2
Cc1cccc(NC(=O)CSc2nnc(-c3cc(C)[nH]n3)n2N)c1 | -29.1
Cc1cccc(NC(=O)C2CCN(C(=O)NC3CCCCC3)CC2)c1 | 7.39
CCCc1cc2c(cc1NC(=O)c1ccc(C(C)(C)C)cc1)OCO2 | -13.8
CC(=O)c1ccc(N2CCN(S(=O)(=O)c3ccc(-c4cc(C)no4)s3)CC2)cc1 | -1.08
CCCC(=O)N1CCN(c2ccc(NC(=O)c3cccs3)cc2)CC1 | -18.2
CC(C)c1ccc(NC(=O)CSc2ncccc2C(=O)Oc2cccc([N+](=O)[O-])c2)cc1 | 8.39
CCCN1CCN(C(=O)CCc2nnc3ccc(N4CCN(c5cccc(OC)c5)CC4)nn23)CC1 | -54.9
Cc1cccc(Cn2c(N(C)Cc3ccccc3)nc3c2c(=O)[nH]c(=O)n3C)c1 | -9.99
Cc1nnc(N2CCC(C(=O)N3CCCCCC3)CC2)c2nn(-c3ccc(Cl)cc3)c(C)c12 | -65.2
COc1ccc(N(CC(O)CN2CCOCC2)S(=O)(=O)c2ccccc2)cc1 (centres unmarked) | -12.1
Oc1ccccc1/C=N/NC(=S)NC1CC2CC1C1C=CCC21 (centres unmarked) | 27.3
CC(/C=N/NC(=O)Cn1cnc2c1c(=O)n(C)c(=O)n2C)=C\c1ccco1 | -10.2
CCN(CC)c1ccc(C2C(C(=O)OCCOC)=C(C)NC3=C2C(=O)CCC3)cc1 (centres unmarked) | -5.24
CCN1CCN(CC(O)COc2ccc3c(c2)CCC3)CC1.Cl (centres unmarked) | 5.59
COc1ccc(CN2CCC(n3nccc3NC(=O)C3CC3)CC2)c(OC)c1OC | -51.4
c1ccc(C2CN3CCC2CC3)cc1 (centres unmarked) | -5.74
Cc1ccc(C(=O)N2CCC(C(=O)c3ccc(Cl)cc3)CC2)cc1 | -68.4
